Data from PubChem BioAssay AID504332 (National Center for Advancing Translational Sciences (NCATS), 2011).
Out of some 350,000 compounds screened, about 31,000 (8.9%) were called active. Not shown: some 15% with an inconclusive outcome. The sample holds actives, similar compounds and a random draw of the others, so the mix is not that of the screen. A number with no mark means an inactive call. Calls come from the whole dose curve; as a rule, active = well fitted inhibition curve with a large enough effect; inconclusive = small, poorly fitted or top-dose-only effect; inactive = no such curve, though single readings can be large or run the other way.

Biological target: Histone-lysine N-methyltransferase EHMT2 (Homo sapiens) (UniProt Q96KQ7)
Experiment: qHTS Assay for Inhibitors of Histone Lysine Methyltransferase G9a; note: nearly all actives have a fitted effect of over 75% in size
Conditions: G9a H3K9 monomethylation, AlphaScreen, 2 h; series mostly up to 59 µM; activity, negative = inhibition: at the top concentration
In short: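 Methyltransferase reactions run at room temperature for 2 h (20 nM enzyme, 500 nM biotin-H3K9 peptide, 20 uM SAM) after a 15 min compound preincubation; product detected by AlphaScreen beads and anti-H3K9me1 antibody.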
% is set by controls: 0 for no effect and ±100 for the full control effect; potency is the fitted concentration of half-maximal effect.

Histone-lysine N-methyltransferase EHMT2 (Homo sapiens), sequence (Q96KQ7 913-1193 limits assumed): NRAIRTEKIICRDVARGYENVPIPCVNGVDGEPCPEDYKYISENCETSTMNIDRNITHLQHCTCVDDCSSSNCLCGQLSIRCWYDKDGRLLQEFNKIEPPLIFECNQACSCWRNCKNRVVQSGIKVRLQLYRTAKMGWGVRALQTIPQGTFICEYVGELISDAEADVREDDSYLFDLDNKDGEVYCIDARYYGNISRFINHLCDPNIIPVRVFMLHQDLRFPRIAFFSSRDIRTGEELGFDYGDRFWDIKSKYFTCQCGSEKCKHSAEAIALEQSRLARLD

Structure (SMILES) | activity, negative = inhibition | Potency
COc1ccc(NC(=O)C(c2ccccc2)N2Cc3ccccc3C2=O)cc1 (stereo not given) | -5.93% | 
Cc1cccc(OCC(O)Cn2c(N3CCCCC3)nc3c2c(=O)[nH]c(=O)n3C)c1 (stereo not given) | 14.4% [at 102 µM] | 
COc1cccc(C(=O)Nc2ccc(-c3cc(C(F)(F)F)nn3-c3ccccc3)cc2)c1 | 10.9% | 
CCN(CC)CCn1c(=S)[nH]c2ncccc2c1=O |  | 15.8 µM (active)
Cc1ccc(NC(=O)c2cn3c4c(ccc(Cl)c4c2=O)OC(C)C3)cc1C (stereo not given) | -24.9% | 
COc1ccc(-c2nnc(SCC(=O)Nc3cccnc3Cl)n2C)cc1 |  | 20 µM (active)
CCOC(=O)Nc1sc(C(=O)N(C)C)c(C)c1C(=O)OCC | 27.3% [at 102 µM] | 
Cc1ccc(CNC(=O)CCC(=O)N2Cc3ccccc3Oc3ncccc32)cc1 | -18.3% | 
Cc1ccc(OCCNC(=O)CNC(=O)c2ccc(C)c(C)c2)cc1 | 24.7% [at 2.33 µM] | 
CCS(=O)(=O)N1CCc2cc(C(=O)NCc3ccc(C)cc3)ccc21 | -2.49% | 
CCOCCCNC(=O)c1cn(CC)c2ccc(S(=O)(=O)N3CCc4ccccc4C3)cc2c1=O | -4.51% | 
Cc1nn(-c2ccccc2)c2c1c(C)c(CCC(=O)NCC1CCCO1)c(=O)n2C (stereo not given) | 51.1% [at 102 µM] | 
COC(=O)c1ccc(CN2CCCC(C(=O)Nc3cccc(-n4cnnn4)c3)C2)cc1 (stereo not given) | 6.29% [at 102 µM] | 
COc1ccc(OCC(=O)N2CCOCC2)cc1 | 6.34% [at 12.7 µM] | 
CN(C)C(=O)c1ccc(NC(=O)COC(=O)c2cc3c(s2)CCCCC3)cc1 |  | 3.55 µM (active)
Cc1ccc(NC(=O)C(C)OC(=O)Cc2c[nH]c3ccccc23)cc1S(=O)(=O)N1CCOCC1 (stereo not given) |  | 35.5 µM (active)
O=C(NNC(=O)c1ccc(-n2cncn2)c([N+](=O)[O-])c1)c1ccccc1 | 14.9% [at 12.7 µM] | 
CCN(CC)S(=O)(=O)c1ccc(-c2cn3ccc(C)cc3n2)cc1 | 4.83% [at 0.501 µM] | 
Cc1ccc(CN2CC(C(=O)N3CCN(S(=O)(=O)c4ccccc4)CC3)CC2=O)cc1 (stereo not given) | -21.6% [at 102 µM] | 
O=C(CSc1ccc(-c2ccc(-n3cccn3)cc2)nn1)Nc1ccc([N+](=O)[O-])cc1 |  | 15.8 µM (active)

Structure (SMILES) | activity, negative = inhibition | Potency
O=Cc1c(NCCCN2CCCC2=O)c2ccccc2[nH]c1=O | 20.8% [at 102 µM] | 
COc1cccc(NC(=S)NCCCN2CCOCC2)c1 | 4.95% | 
O=c1[nH]c(N2CCOCC2)nc2ccccc12 | 15.6% [at 102 µM] | 
O=C1[C@H]2[C@@H](c3ccc(F)cc3)N3C(=O)N(c4ccc(C(F)(F)F)cc4)C(=O)[C@@]3(Cc3ccccc3)[C@H]2C(=O)N1C1CCCCC1 | 1.06% [at 12.7 µM] | 
Cc1ccc(-n2c(C)cc(/C=N/Nc3ccc([N+](=O)[O-])cn3)c2C)c(C)c1 | -11.9% | 
C=C1CCC(N(O)c2cc(C)on2)C(=C)CCC2C1CC2(C)C (stereo not given) | -0.801% [at 0.501 µM] | 
CC(NCC(=O)Nc1ccccc1C(=O)NC1CC1)c1ccccc1Cl (stereo not given) | 3.45% [at 12.7 µM] | 
Cc1ccc(C(=O)NCCNS(=O)(=O)c2ccccc2)cc1 | -7.76% [at 102 µM] | 
Cc1cccc(OCCC(=O)Nc2cc(S(=O)(=O)N3CCCCC3)ccc2N2CCOCC2)c1 | -11.2% [at 102 µM] | 
CCCCn1c(=O)c(CCC(=O)OCC(=O)Nc2ccc(C)c(Cl)c2)nc2ccccc21 | 21.2% | 
O=C(/C=C/c1ccccc1)Nc1cc(-c2nc3cc(Cl)ccc3o2)ccc1Cl | 10.9% | 
CN(C(=O)CSc1nc2ccccc2n1Cc1ccccc1C#N)c1ccccc1 | -8.09% | 
Cc1cccc(NC(=O)Cn2c(C(F)(F)F)nc3ccccc32)c1C | 4.54% | 
O=C(OCCN=C1NS(=O)(=O)c2ccccc21)c1cccc([N+](=O)[O-])c1 | 27.8% [at 102 µM] | 
CN1/C(=C\C(=O)c2oc3ccccc3c2N)C(C)(C)c2ccccc21 | -56.3% | 
CCc1ccc(NC(=O)CSc2nnc(-c3cnccn3)n2Cc2ccco2)cc1 | -31.5% [at 12.7 µM] | 
COc1cccc(C(=O)c2sc3nc(-c4ccccc4)cc(C(F)(F)F)c3c2N)c1 | 71% | 
CCOCCn1ccc2c(OCC(=O)NCc3ccc(C)cc3)cccc2c1=O | -1.84% | 
c1ccc(Cc2ccc(OCCn3ccnc3)cc2)cc1 | 4.59% | 
CCN(CC(=O)NCc1ccc(Cl)cc1)C(=O)CSc1ccccc1 | -1.68% [at 12.7 µM] | 

Structure (SMILES) | activity, negative = inhibition | Potency
COc1ccc(-c2noc(C(C)NS(=O)(=O)c3ccc(NC(C)=O)cc3)n2)cc1 (stereo not given) |  | inactive
COc1cc(/C=N/Nc2ccc(C)cc2)cc(Br)c1O |  | 3.98 µM (active)
O=C(CN1CCN(c2ccc(O)cc2)CC1)NC1CCCc2ccccc21 (stereo not given) |  | 25.1 µM (active)
CCOC(=O)CSC1=Nc2ccccc2C2=NC(CCC(=O)NCc3ccc(F)cc3)C(=O)N12 (stereo not given) | 3.43% | 
CCCCn1c(CNC(=O)C23CC4CC(CC(C4)C2)C3)nnc1SCC(=O)Nc1ccc(C)cc1 | -10.5% | 
COc1ccc(Cc2nnc(SCC(=O)Nc3ccc(C)c(C)c3)o2)cc1OC | -11.7% [at 102 µM] | 
CC1(C)O[C@@H]2[C@H](O1)[C@@H](CO)O[C@H]2n1c(N2CCCCC2)nc2c(N)ncnc21 | 9.14% [at 0.501 µM] | 
COc1ccc(OCCCCN2CCC(C)CC2)cc1 | 5.74% [at 102 µM] | 
Cc1ccc(NC(=O)c2c(NC(=O)CCC(=O)O)sc3c2CCCCC3)cc1 |  | 28.2 µM (active)
COc1ccc(OC)c(NC(=O)CSC2=Nc3ccccc3C3=NC(CC(=O)NCc4ccc(F)cc4)C(=O)N23)c1 (stereo not given) | -3.53% | 
CCCCOc1ccc(NC(=O)c2cc3c(n(-c4ccc(Cl)cc4)c2=O)CCCC3=O)cc1 |  | inactive
O=C(c1cc(COc2ccc(F)cc2F)on1)N1CCOCC1 | -7.8% [at 102 µM] | 
O=C1C=C(c2ccc(Cl)cc2)C(=O)N1Nc1ccccc1 |  | 7.94 µM (active)
Cc1cccc(C(=O)Nc2ccc(Oc3cnccn3)cc2)c1 | -1.31% [at 2.33 µM] | 
CCOC(=O)N1CCN(C(=O)c2n[nH]c(=O)c3ccccc23)CC1 | 8.06% [at 12.7 µM] | 
Cc1cccc(-c2nc(SCc3ccc(Br)cc3)n3[nH]c(=O)cc3n2)c1 | 46.9% | 
CCc1nc(Nc2ccc(NC(C)=O)cc2)c2oc3ccccc3c2n1 |  | 50.1 µM (active)
CC(=O)NC(Cc1c[nH]c2ccccc12)C(=O)NCCc1ccccc1 (stereo not given) | 23.4% [at 102 µM] | 
COc1ccc(NC(=O)CSc2nc(N)c(-c3ccccc3)c(=O)[nH]2)cc1 | -21.3% | 
CCN1CCc2nc3sc(C(=O)Nc4ccccc4OC(F)(F)F)c(N)c3cc2C1 |  | 14.1 µM (active)
